Tg IFNy HTS – T. gondii growth inhibition with IFN-gamma, primary screen, cell-based | Toxoplasma gondii growth in IFN-gamma-treated host cells; stronger effect = lower value | activity change, negative = inhibition, % (test concentration not listed) | 69,000 compounds, 3.8% hits; in the data active = activity change below about -70%, passing the limit was not always enough;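 note: host cells are HeLa cells infected with Toxoplasma gondii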
Starred values were filed as active, the others as inactive; ! = not active in a repeat. The sample as a whole holds a higher share of hits than the screen did.

SMILES	Tg IFNy HTS
Cc1nc(CC(=O)N2CCCCC2c2nnc3n2CCN(C)C3)cs1 (stereo not given)	-47
COCCNC(=O)c1ccc(-c2nc(CN3CCc4ccccc43)c(C)o2)cc1	160
CCN1CC(C(=O)O)CN2CCN(C(=O)c3ccncc3F)CC2C1 (stereo not given)	-31
CSc1ccc(NC(=O)N2CCOC(Cc3ccc(F)cc3)C2)cc1 (stereo not given)	30
COc1ccc(-c2nc(Nc3cc(C)cc(C)c3)c3ccccc3n2)cc1	-36
Cc1cnccc1CN(C)C(=O)c1ccc(-c2ccccc2)[nH]1	-62
Cc1cccc(CNc2nc(-c3nnc(-c4ccccc4)o3)nc3ccccc23)c1	-85*
CCN1c2cc(C)ccc2-n2cccc2C12CCN(C(=O)Nc1ccccc1OC)CC2	-88*
Cc1cc(-c2cnc(NCCCN(C)C)nc2-c2cccs2)on1	-2
COCC1CN(C(=O)c2cc(C)oc2C)Cc2ncn(CC3CC3)c21 (stereo not given)	6
COCCOC(=O)C1=C(C)NC(C)=C(C(=O)OC/C=C/c2ccccc2)C1c1cccc([N+](=O)[O-])c1 (stereo not given)	-73*!
Cc1ccc(-c2nnc(-c3nc(NCCc4ccco4)c4ccccc4n3)o2)cc1	362
CCOc1cccc(C2c3[nH]c4ccccc4c3CCN2C(=O)c2cccc(F)c2)c1 (stereo not given)	-123*
C[C@]12CCC3c4ccc(O)cc4CCC3C1CC[C@@H]2OC(=O)CCC1CCCC1 (stereo not given in full)	-72*!
COCC(=O)N(C)CCOc1c(C)ccc(C)c1C	-78*
Cc1nc(NCCCCc2ccccc2)c2cnn(C)c2n1	-26
CC1Cc2ccccc2N1S(=O)(=O)c1csc(C(=O)Nc2ccccc2)c1 (stereo not given)	-103*
Cc1oc(C2CCN(S(=O)(=O)c3ccccc3F)CC2)nc1C(=O)N1CCCC1	30
c1ccc(COC2CCCN(Cc3cc4ccccc4o3)C2)nc1 (stereo not given)	-4
Cc1ccc(C)c(NC(=O)C(=O)NCCc2csc(-c3ccc(F)cc3)n2)c1	-69
COc1ccc(S(=O)(=O)N(C)C[C@@H]2OCCCC[C@H](C)Oc3ccc(NC(=O)Cc4ccccc4)cc3C(=O)N([C@H](C)CO)C[C@@H]2C)cc1	-92*
Cc1ccc(C(=O)N2CCC3(CC2)CC(=O)N(Cc2ccncc2)C3)o1	-38
COc1ccc(Cc2nnc3sc(Cc4ccccc4)nn23)cc1	30
CC(=O)O[C@H]1C[C@@H](O)C(C)(C)C2C[C@@H](OC(C)=O)[C@]3(C)C(CC[C@@]4(C)[C@H](c5ccoc5)OC(=O)C5OC543)[C@]21C (stereo not given in full)	18
CCOc1ccc(-c2nc3c(s2)CN(S(=O)(=O)c2ccccc2Cl)CC3)cc1	-89*
SMILES	Tg IFNy HTS
CS(=O)(=O)c1ccc(-c2ccccc2C(N)=O)cc1	3
CC(CN(C)C)CN1c2ccccc2Sc2ccccc21 (stereo not given)	7
COc1cc(O)ccc1CN1CCN(Cc2cc(C)cc(C)c2)C(=O)C1	4
COc1ccccc1N1CCN(C(=O)CCC2Nc3c4ccccc4nc(=S)n3C2=O)CC1 (stereo not given)	5
CCCCNC(=O)Cn1c(=O)cc(-c2nc(C3CC3)no2)c2ccccc21	-22
CCc1nc(N)c(C#N)c(-c2ccccc2)c1C	12
Cc1cc(NC(=O)CCCC(=O)O)no1	-33
COC(=O)c1c(NCc2ccc(OC)cc2)c2cccc(Cl)c2[nH]c1=O	-29
Cc1ccc(Nc2nc(C(=O)Nc3c(C)cc(C)cc3C)nc3ccccc23)cc1	-60
O=C(CNC(=O)OCc1ccccc1)NC1CCCCCC1	12
COCCC(=O)N1CC[C@@H]2C(=O)N(c3ccsc3)CCO[C@@H]2C1	-1
CCOc1ccc(CNC(=O)c2nc(Nc3ccccc3)c3ccccc3n2)cc1	-52
COC1C(O)C(CO)OC1n1cnc2c(NC3CCCCC3)ncnc21 (stereo not given)	12
O=c1[nH]c(=O)n([C@H]2CC(O)[C@@H](CO)O2)cc1C(F)(F)F (stereo not given in full)	-50
Cc1ccc2oc(-c3nccn3CCSc3nncn3C)c(C)c2c1	12
CN(Cc1cccnc1)C1CCN(C(=O)[C@H]2CCCO2)C(C(=O)O)C1 (stereo not given in full)	-49
Cc1noc(C)c1CN1CCn2c(Cn3cccn3)cnc2C1C (stereo not given)	-3
O=C1NCC(=O)N2CCN(Cc3coc4ccccc4c3=O)CC12 (stereo not given)	21
CS(=O)(=O)c1ccc(-c2nc(-c3ccc(F)cc3)c(-c3ccncc3)[nH]2)cc1	11
O=c1c2c([nH]c3ccc(Br)cc13)CCCC2	-94*
COc1ccc(NC(=O)Nc2ccc(OC)c(OC3CCCC3)c2)cc1OC1CCCC1	139
COc1ccc(-c2ccc3[nH]nc(N)c3c2)cn1	-73*
Cc1noc(C)c1CN1CC2(CCN(C(=O)N(C)C)C2)CC1=O (stereo not given)	29
O=C(CCc1ccc(F)cc1)N1C[C@H]2C[C@H](O)[C@@H](O)C[C@H]2C1	2
CCCNC(=O)c1cc2c(c3ccccc3n2C)n1C(=O)N(C)C	8
SMILES	Tg IFNy HTS
Cc1cccc(-c2nc(Cn3nnc(C(=O)NCc4ccc(C(C)C)cc4)c3C)c(C)o2)c1	-89*
O=C1CN(/N=C/c2ccc(-c3ccc([N+](=O)[O-])cc3)o2)C(=O)N1	-76*
Cc1cc(C)c2c(N3CCCCC3)nc(C(=O)N3CCC(N4CCCCC4)CC3)nc2n1	116
CCN(Cc1cncn1C)c1ccc(NC(=O)CN2CCOCC2)c(C)c1	-31
CCOc1ccc(-c2nc(CN(c3ccc(OCC)cc3)S(=O)(=O)c3cccs3)c(C)o2)cc1	-51
COc1ccc2c(c1)c1c(n2Cc2ccccc2)CCCC1	19
CCOc1ccc(CNC(=O)c2nnn(Cc3nc(-c4cccc(C)c4)oc3C)c2C)cc1	-34
COc1cccc(-c2nc(C)c(-c3ccc(SCc4cccnc4)nn3)s2)c1	324
COCCCN(C(=O)NCc1cccc(F)c1)C1CCN(C)CC1	-1
Cc1ccc(NC(=O)c2nnn(Cc3nc(-c4cccc(Cl)c4)oc3C)c2C)c(Br)c1	134
CC(C)C(NC1CSCCSC1)c1nccn1C (stereo not given)	-2
Cc1cccc(NCc2c(C#N)c3ccccc3n2C)c1	230
O=C(Nc1cnn(-c2ncncc2N2CCSCC2)c1)NC1CCCCC1	18
Nc1nc(Nc2ccccc2)nc2c1ncn2C1OC(CO)C(O)C1O (stereo not given)	17
Cc1ccc(C(=O)Nc2ccc(Oc3cc4cnn(C)c4cc3-c3cn[nH]c3)c(F)c2)c(=O)n1-c1ccc(F)cc1	-74*
CCN1c2ccc(F)cc2C(=O)NC12CCN(C(=O)c1cccc(C)c1)CC2	55
Cc1nc(-c2cccs2)sc1-c1ccnn1C(=O)NC(C)C	98
O=C(NCCc1csc(-c2ccc(Cl)cc2)n1)c1cccc(C(F)(F)F)c1	-14
C#CC1(OCC(O)CN2CCN(c3cccc(C(F)(F)F)c3)CC2)CCCCC1 (stereo not given)	-80*
CCS(=O)(=O)N1CC[C@@H]2[C@@H]1CCC(=O)N2CC1CC1	2
O=C(NCCc1csc(-c2ccc(Cl)cc2)n1)C12CC3CC(CC(C3)C1)C2	-35
CCOC(=O)c1cccc(NC(=O)CN2C(=O)CCc3cc(S(=O)(=O)N4CCCCC4)ccc32)c1	-34
Cc1cccc(NC(=O)Cn2ncc3c(N4CCN(c5ccccn5)CC4)ncnc32)c1	88
CCC(c1cccnc1)N(C)Cc1ccsc1 (stereo not given)	5
CCN(CC)C(=O)[C@@H]1C[C@H](N)CN1C(=O)CCc1cc(Cl)no1	2
Cc1ccc(C2c3[nH]c4ccccc4c3CCN2C(=O)c2ccc(Br)cc2)cc1 (stereo not given)	246
CCN1c2cc(C)ccc2-n2cccc2C12CCN(C(=O)Nc1ccccc1)CC2	-13

High-throughput results: PubChem BioAssay, Broad Institute
